Data taken from the supplement of paper PMC11732987, “Enantioselective OTUD7B fragment discovery through chemoproteomics screening and high-throughput optimisation” (Communications Chemistry, 2025).

Assays:
Assay in all cases: log2 ratio of Biotin-Ahx-Ub-VS probe labelling (fragment/DMSO); higher = less target engagement (more negative = stronger competition), active = hit call of the paper (q ≤ 0.05, log2 ratio ≤ -1)
Conditions in all cases: compound concentration: 200 uM; treatment time: 3 h
[1] = target: USP16 (UniProt Q9Y5T5)
Summary of the method: (§1)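 Labelled DUBs were enriched with NeutrAvidin, digested with LysC and trypsin, and run by diaPASEF LC-MS/MS. The labelling used Biotin-Ahx-Ub-VS at 0.5 µM final for 1 h on HEK293T lysate (495 µg per sample) previously treated in triplicate with fragment at 200 µM or vehicle for 3 h. Values are average log2 fragment/vehicle ratios by unpaired t-test on global-median-normalised Spectronaut quantities of proteins with ≥2 unique peptides.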

[2] = target: T1, USP19 (UniProt O94966)
T1 sequence (whole entry): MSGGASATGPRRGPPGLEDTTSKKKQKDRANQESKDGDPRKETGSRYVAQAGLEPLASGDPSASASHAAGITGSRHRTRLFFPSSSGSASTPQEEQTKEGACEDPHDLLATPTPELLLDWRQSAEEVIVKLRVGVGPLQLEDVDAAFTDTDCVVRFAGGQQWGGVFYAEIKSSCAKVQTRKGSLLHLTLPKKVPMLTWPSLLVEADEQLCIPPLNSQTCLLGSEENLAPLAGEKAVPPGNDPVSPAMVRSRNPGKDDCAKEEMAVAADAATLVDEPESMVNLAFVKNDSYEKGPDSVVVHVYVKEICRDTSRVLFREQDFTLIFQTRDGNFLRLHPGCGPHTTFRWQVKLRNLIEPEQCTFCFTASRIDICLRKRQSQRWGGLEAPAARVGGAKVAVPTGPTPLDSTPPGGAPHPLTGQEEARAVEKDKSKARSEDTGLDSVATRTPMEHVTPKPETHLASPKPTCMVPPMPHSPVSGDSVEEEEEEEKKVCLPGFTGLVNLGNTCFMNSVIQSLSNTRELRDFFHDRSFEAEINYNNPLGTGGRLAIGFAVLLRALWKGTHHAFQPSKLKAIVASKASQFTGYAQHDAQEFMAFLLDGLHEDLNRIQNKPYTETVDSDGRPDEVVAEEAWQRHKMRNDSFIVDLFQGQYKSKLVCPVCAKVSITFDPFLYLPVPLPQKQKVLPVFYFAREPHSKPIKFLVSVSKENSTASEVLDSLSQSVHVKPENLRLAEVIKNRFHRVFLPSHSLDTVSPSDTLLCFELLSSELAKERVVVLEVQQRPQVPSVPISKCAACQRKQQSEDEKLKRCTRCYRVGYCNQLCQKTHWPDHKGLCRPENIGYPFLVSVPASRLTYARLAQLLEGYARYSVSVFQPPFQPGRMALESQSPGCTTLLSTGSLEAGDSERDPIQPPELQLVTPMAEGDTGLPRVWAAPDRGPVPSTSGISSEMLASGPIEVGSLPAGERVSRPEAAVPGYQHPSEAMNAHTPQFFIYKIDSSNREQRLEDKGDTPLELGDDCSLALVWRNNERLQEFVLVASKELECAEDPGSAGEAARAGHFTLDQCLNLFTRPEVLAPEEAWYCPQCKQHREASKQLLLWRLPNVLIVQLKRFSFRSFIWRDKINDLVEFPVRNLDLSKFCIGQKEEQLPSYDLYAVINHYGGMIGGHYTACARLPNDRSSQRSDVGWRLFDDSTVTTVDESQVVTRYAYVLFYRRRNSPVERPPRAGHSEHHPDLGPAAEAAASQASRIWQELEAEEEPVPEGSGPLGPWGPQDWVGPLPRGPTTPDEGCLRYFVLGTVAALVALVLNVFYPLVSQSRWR
Summary of the method: as §1

[3] = target: USP24 (UniProt Q9UPU5)
Summary of the method: as §1

[4] = target: T2, USP25 (UniProt Q9UHP3)
T2 sequence (whole entry): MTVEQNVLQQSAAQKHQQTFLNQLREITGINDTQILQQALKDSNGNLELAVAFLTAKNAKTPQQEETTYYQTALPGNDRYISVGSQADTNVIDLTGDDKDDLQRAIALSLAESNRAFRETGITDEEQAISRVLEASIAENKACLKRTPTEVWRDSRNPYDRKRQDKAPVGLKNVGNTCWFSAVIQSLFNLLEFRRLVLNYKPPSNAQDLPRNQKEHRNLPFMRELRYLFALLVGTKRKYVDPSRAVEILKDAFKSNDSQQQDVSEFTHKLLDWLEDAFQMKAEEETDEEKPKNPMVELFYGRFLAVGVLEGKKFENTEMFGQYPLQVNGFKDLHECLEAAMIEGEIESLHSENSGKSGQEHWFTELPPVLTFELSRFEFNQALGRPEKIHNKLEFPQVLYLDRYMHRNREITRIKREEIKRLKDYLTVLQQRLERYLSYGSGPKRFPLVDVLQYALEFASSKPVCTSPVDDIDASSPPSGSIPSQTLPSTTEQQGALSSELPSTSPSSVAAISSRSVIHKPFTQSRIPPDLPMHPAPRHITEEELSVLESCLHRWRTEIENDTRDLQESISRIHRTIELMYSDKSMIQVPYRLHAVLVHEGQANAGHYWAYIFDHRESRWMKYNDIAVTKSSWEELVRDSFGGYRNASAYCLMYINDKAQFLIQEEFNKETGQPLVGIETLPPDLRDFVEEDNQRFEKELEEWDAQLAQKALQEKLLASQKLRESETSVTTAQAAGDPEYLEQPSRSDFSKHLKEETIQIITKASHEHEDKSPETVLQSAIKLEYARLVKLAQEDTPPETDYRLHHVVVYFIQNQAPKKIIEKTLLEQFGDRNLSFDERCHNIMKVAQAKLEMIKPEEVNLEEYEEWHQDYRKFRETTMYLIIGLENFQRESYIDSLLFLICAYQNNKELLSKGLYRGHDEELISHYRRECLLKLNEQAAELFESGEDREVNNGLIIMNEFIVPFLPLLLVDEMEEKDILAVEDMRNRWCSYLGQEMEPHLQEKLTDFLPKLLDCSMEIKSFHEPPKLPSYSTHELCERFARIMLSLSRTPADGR
Summary of the method: as §1

[5] = target: T3, USP28 (UniProt Q96RU2)
T3 sequence (whole entry): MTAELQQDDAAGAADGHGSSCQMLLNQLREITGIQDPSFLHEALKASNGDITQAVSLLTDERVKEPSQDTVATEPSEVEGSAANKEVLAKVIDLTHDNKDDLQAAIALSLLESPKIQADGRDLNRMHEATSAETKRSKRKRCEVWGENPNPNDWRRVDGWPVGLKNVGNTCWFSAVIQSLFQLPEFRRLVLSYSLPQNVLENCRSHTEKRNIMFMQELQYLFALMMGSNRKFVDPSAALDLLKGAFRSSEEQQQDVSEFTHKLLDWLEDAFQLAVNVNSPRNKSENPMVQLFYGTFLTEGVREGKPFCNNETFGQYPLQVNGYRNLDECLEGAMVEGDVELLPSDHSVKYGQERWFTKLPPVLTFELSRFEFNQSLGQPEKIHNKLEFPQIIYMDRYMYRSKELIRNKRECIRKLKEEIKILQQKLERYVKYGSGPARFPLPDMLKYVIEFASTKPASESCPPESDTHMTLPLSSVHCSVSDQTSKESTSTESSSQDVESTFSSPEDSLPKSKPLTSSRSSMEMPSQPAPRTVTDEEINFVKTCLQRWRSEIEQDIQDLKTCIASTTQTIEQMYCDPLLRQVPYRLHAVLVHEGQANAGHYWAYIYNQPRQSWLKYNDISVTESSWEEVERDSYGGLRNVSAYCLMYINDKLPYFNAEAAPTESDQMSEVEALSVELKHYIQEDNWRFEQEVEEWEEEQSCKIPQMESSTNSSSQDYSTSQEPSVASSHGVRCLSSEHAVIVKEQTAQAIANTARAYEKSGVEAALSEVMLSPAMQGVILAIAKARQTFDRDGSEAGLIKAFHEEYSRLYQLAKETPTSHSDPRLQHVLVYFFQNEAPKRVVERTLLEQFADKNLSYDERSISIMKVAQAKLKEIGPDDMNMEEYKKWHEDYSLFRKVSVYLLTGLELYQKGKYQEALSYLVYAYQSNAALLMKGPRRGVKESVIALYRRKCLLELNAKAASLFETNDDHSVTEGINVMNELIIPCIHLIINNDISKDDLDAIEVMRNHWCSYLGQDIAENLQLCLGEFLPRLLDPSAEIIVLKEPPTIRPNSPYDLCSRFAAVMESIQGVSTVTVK
Summary of the method: as §1

Measured: log2 ratio of Biotin-Ahx-Ub-VS probe labelling

USP24, sequence (Q9UPU5 whole entry): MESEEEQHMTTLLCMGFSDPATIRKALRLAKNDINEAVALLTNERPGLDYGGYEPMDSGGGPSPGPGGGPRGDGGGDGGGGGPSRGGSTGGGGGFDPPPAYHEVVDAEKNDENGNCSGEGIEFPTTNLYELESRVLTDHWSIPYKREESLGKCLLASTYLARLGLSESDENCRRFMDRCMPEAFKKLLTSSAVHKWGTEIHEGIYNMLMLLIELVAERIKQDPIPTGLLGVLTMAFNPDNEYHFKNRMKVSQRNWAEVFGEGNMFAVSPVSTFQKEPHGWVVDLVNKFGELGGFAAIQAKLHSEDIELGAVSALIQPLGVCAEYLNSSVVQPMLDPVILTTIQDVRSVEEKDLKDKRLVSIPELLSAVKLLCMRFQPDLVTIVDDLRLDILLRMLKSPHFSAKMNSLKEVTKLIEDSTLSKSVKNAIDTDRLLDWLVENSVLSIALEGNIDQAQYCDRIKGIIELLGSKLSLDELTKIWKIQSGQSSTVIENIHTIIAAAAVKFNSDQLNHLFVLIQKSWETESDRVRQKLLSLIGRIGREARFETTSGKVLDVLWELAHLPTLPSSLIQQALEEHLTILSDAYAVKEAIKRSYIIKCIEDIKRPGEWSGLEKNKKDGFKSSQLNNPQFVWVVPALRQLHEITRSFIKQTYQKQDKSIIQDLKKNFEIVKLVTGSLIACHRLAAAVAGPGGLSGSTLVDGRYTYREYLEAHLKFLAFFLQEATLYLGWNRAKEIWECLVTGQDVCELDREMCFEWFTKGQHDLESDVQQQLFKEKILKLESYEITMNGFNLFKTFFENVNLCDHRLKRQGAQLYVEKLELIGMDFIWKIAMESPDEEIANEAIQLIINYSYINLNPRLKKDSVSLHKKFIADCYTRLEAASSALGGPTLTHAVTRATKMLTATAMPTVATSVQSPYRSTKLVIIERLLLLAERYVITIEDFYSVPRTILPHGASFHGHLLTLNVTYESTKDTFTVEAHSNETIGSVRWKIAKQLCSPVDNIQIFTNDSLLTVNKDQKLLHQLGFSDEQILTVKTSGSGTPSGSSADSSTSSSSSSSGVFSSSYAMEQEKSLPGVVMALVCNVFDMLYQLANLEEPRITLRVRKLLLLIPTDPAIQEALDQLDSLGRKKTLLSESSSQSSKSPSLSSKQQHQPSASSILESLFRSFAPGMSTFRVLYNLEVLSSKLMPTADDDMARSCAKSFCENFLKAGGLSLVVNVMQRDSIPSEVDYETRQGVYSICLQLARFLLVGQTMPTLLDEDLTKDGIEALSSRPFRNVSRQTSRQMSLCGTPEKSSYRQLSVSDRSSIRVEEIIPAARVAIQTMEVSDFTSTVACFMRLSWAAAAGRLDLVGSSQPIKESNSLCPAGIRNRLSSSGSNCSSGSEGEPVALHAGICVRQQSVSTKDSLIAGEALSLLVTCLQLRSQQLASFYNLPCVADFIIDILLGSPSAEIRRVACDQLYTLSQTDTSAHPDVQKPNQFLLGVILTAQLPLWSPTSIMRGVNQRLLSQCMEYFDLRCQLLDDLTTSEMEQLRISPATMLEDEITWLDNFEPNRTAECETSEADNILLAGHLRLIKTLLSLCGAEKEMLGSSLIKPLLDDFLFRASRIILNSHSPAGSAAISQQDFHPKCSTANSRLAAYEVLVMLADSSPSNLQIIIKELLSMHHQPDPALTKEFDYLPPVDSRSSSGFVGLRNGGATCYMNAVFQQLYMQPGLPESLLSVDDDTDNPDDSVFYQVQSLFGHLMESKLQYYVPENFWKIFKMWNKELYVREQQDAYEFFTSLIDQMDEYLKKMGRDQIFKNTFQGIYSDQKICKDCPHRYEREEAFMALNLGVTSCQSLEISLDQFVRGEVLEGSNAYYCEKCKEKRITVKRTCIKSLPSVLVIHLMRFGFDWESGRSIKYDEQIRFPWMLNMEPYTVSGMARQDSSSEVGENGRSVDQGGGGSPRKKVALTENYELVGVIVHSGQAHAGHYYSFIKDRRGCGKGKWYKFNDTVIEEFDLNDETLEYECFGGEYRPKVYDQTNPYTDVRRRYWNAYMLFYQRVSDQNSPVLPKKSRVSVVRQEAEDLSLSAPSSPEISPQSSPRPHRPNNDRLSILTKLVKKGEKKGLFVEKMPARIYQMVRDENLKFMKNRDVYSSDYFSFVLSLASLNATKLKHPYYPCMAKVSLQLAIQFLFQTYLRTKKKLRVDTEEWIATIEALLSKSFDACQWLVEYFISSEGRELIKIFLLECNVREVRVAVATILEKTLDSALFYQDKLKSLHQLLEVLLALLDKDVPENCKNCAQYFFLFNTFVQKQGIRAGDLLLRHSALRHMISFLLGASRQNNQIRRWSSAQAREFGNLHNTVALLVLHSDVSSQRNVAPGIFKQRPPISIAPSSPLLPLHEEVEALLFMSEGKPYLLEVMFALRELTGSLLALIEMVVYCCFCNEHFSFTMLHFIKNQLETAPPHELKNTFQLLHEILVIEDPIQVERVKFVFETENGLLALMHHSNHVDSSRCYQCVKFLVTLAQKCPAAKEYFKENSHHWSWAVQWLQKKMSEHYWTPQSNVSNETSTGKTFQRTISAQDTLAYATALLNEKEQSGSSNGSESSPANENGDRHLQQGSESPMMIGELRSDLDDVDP
USP16, sequence (Q9Y5T5 whole entry, looked up, the tested form may be a part): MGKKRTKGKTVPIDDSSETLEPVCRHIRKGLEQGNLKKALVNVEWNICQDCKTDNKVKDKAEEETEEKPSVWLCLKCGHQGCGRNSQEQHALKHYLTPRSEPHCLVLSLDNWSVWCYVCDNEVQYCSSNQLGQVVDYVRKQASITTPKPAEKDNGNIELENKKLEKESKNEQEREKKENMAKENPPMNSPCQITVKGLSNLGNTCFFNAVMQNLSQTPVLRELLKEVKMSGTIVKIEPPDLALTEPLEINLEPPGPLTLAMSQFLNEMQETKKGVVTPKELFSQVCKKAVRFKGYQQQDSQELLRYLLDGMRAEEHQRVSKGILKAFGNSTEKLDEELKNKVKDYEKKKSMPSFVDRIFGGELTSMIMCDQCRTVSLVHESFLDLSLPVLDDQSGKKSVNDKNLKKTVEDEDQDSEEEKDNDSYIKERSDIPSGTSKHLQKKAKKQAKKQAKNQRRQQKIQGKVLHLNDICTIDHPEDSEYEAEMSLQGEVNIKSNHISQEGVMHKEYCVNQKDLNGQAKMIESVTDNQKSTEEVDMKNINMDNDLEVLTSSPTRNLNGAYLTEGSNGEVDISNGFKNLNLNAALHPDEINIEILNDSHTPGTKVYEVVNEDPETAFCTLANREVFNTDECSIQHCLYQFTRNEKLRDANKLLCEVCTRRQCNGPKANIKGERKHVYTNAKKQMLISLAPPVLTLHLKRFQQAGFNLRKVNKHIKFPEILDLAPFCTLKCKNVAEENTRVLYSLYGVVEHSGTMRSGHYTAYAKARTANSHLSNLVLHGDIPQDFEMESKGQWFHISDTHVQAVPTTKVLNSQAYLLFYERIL

Cl.O=C(CCl)NC1(c2ncccn2)CCC1
inactive: [1] 0.0942 | [2] 0.0868 | [3] 0.06 | [4] -0.18 | [5] -0.0581
